This is an account of results in PubChem BioAssay (Tox21).

Values without a mark were called inactive. Results filed as inconclusive are left out. Calls of active or inactive are those of the source. Unless noted, the call rests on the fitted dose curve; in most records, active means well fitted curve in the direction sought with a large enough effect in the repeat runs; inconclusive means weak or mixed curves; inactive means no such curve, though single readings can be large; an effect the other way counts as inactive or inconclusive.

Assay [1] can be described thus: qHTS assay to identify small molecule agonists of the hypoxia (HIF-1) signaling pathway - cell viability counter screen (AID 1224844; calls by dose curve; further: nearly all actives have a fitted effect of over 50% in size; further: potency means the concentration at half of the fitted maximal effect). The essentials:
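Cytotoxicity measured by CellTiter-Glo ATP luminescence in the wells also read for beta-lactamase signal. Cells were HRE-bla ME-180 (2,000/well, 0.5% dialyzed FBS), exposed to compounds for 17 h at 37C.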
In general terms: qHTS replaces the single test concentration by a dilution series.

Assay [2] can be described thus: qHTS assay to identify small molecule agonists of H2AX (AID 1224845; active means well fitted activation curve with a large enough effect in the signal ratio in the repeat runs, not every such curve was filed as active; the % refers to the signal ratio; further: potency means the concentration at half of the fitted maximal effect). The essentials: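 Wild-type CHO-K1 cells plated overnight, then exposed 3 hr at 37C to compounds at 15 concentrations (0.76% DMSO). Lysed, then HTRF anti-pH2AX(S139)-cryptate/anti-H2AX-d2 detection after 24 hr at room temperature; emissions 665 and 620 nm.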
The nature of assay [3]: qHTS assay to identify small molecule agonists of the hypoxia (HIF-1) signaling pathway (AID 1224846; active means well fitted activation curve with a large enough effect in the signal ratio in the repeat runs, not every such curve was filed as active; the % refers to the signal ratio). The essentials:
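Compounds added to ME-180 cells carrying hypoxia-response-element beta-lactamase reporter (0.5% dialyzed FBS, 5 h preplating), 17 h at 37C; agonist activity detected by CCF4-AM B/G FRET read-out.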

Assay [4] in a line: qHTS assay to identify small molecule agonists of the estrogen related receptor (ERR) signaling pathway from Tox21 library (AID 1224849; calls by dose curve; further: nearly all actives have a fitted effect of over 15% in size). The note with it: ERR reporter cell line, ONE-Glo luciferase, 18 h; at 92.4 µM (top of the series) unless noted. The essentials:
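Luminescent agonist read-out (One-Glo, 30-minute room-temperature incubation) following 18-hour compound treatment at 37 C of the ERR cell line, which had been plated 6 hours before dosing.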

Assay [5] in a line: qHTS RealTime-Glo MT Cell Viability Assay in HepG2 cells - 24 hour (AID 1224867). Further: nearly all actives have a fitted effect of over 50% in size. Further: potency means the concentration at half of the fitted maximal effect. The essentials: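 Viability was tracked continuously by NanoLuc luminescence from prosubstrate reduced by living HepG2 cells, at successive time points over 40 h of compound exposure. Cells with reagent were preincubated 5 h at 37 °C before compound addition.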
A short description of assay [6]: qHTS RealTime-Glo MT Cell Viability Assay in HEK293 cells - 32 hour (AID 1224868). Further: nearly all actives have a fitted effect of over 50% in size. Further: potency means the concentration at half of the fitted maximal effect. A digest of the protocol:
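Viability tracked continuously by luminescence as live cells reduce a prosubstrate for NanoLuc; HEK293 cells preincubated 5 h, compound-treated at 37 C, and read at 0, 8, 16, 24, 32 and 40 h.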

A short description of assay [7]: A CellTox Green Cytotoxicity Assay to monitor cytotoxicity in HEK293 cells - 0 hour (AID 1224869). Further: nearly all actives have a fitted effect of over 50% in size. Further: potency means the concentration at half of the fitted maximal effect. The essentials: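 Fluorescence from a DNA-binding dye excluded by viable cells was measured repeatedly in the same HEK293 wells (600 cells/well) during continuous compound exposure at 37 C. Each assay gives one read point: 0, 8, 16, 24, 32 or 40 h.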
Assay [8] is described as follows: qHTS assay to identify small molecule agonists of H2AX - cell viability counter screen (AID 1224847; calls by dose curve; further: nearly all actives have a fitted effect of over 30% in size; further: potency means the concentration at half of the fitted maximal effect; on activity change, negative = cytotoxicity: top concentration of the series differs between compounds). The essentials:
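We seed wild-type CHO-K1 cells overnight, treat them for 3 hr at 37C with compounds in 15-concentration series, and quantify remaining viability by CellTiter-Glo luminescence.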

A short description of assay [9]: qHTS assay to identify small molecule antagonists of the estrogen related receptor (ERR) signaling pathway from Tox21 library (AID 1224848). Further: nearly all actives have a fitted effect of over 50% in size. Further: potency means the concentration at half of the fitted maximal effect. A digest of the protocol:
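Tox21 10K compounds in DMSO tested for ERR pathway antagonism in NTP's ERR cell line; 18 h, 37 C exposure; ONE-Glo luminescence.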

The target in assay [10] is Thyrotropin receptor (Homo sapiens) (UniProt P16473). The assay is described as follows: qHTS assay to identify small molecule agonists of the thyroid stimulating hormone receptor (TSHR) signaling pathway (AID 1224843; calls by dose curve; further: nearly all actives have a fitted effect of over 45% in size). A digest of the protocol:
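Using 15 concentrations per compound in triplicate, cAMP production was monitored in TSHR-HEK293 cells after 30 min compound incubation at RT; HTRF reagents followed, with fluorescence intensity recorded after 1 h.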
On the % scale 0 is the no-effect control and ±100 the full control effect.

Sequence of Thyrotropin receptor (Homo sapiens) (P16473 whole entry, looked up): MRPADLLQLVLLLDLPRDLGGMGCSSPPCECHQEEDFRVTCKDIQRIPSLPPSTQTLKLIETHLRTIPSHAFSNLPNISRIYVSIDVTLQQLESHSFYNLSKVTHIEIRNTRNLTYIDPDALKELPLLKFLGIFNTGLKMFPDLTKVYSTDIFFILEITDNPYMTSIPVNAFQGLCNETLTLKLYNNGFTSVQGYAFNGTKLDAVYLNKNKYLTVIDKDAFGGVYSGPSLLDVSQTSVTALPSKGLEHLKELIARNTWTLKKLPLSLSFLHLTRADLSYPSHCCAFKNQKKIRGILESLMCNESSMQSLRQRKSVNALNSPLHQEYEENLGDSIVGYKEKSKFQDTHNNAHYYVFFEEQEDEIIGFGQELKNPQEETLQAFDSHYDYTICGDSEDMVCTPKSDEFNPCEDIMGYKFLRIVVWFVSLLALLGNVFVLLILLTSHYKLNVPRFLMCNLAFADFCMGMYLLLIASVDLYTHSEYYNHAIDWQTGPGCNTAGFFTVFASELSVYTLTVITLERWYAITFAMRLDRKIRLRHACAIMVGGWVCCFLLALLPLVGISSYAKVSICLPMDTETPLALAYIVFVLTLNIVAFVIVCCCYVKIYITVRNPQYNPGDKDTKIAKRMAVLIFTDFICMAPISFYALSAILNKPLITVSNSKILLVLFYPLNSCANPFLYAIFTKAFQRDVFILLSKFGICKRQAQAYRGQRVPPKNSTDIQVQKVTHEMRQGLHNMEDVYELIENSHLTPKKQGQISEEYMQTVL

`Cc1cccc(N(C)C(=S)Oc2ccc3c(c2)CCC3)c1`: the Potency result in assay [1], in assay [2], in assay [5], in assay [6] and in [7] was “inactive” each time. Further, the outcome in [3] was inactive. For the same compound, the activity change, positive = activation in assay [4] was -21.2% [at 42.5 µM].

With `CC/C=C1/OC(=O)c2ccccc21`, the Potency result in [1], in [2], in assay [8], in assay [9], in assay [5] and in [6] was “inactive” throughout. In addition, the Potency result in [7] was “inactive”. For the same compound, in assay [3], the compound was called inactive. Moreover, in assay [4], the activity change, positive = activation is -1.59%.

On to `C(=C\c1ccccc1)/c1ccccc1`, for which the Potency result in assay [10], in [9], in assay [5], in assay [6] and in assay [7] was “inactive” in each case. Also, the compound was classed as inactive in [3].

With `Cc1cc(O)c(C)c(C)c1O`, the Potency result in assay [1], in [2], in assay [5] and in [7] was “inactive” in each case. In addition, the result in assay [3] was inactive. For the same compound, the activity change, positive = activation in [4] is 2.57% [at 42.5 µM].

Take `CC1(C)[C@@H](OC(=O)CCC(=O)O)CC[C@]2(C)[C@H]3C(=O)C=C4[C@@H]5C[C@@](C)(C(=O)O)CC[C@]5(C)CC[C@@]4(C)[C@]3(C)CC[C@@H]12`: the Potency result in assay [10], in [9], in assay [5], in [6] and in assay [7] was “inactive” in each case. Further, the activity change, positive = activation in [4] is 1.84% [at 42.5 µM].

On to `CCN(CC)CCNC(=O)COc1ccc(OC)cc1`, for which the Potency result in [1], in assay [2], in [5], in [6] and in [7] was “inactive” throughout.

As for `COc1ccccc1NC(=O)c1cc2ccccc2cc1O`, the Potency entry in assay [10] and in [7] was “inactive” each time. Besides, the Potency in [8] was 89.8 µM (active); in [6] it was 34.7 µM (active). Besides, the activity change, positive = activation in assay [4] was -49.7%.

As to `C1COC1`, the Potency result in assay [10], in assay [8], in assay [5], in assay [6] and in [7] was “inactive” in each case. Also, the result in [3] was inactive.

Regarding `O=Cc1c2ccccc2c(Cl)c2ccccc12`, the Potency entry in assay [1], in assay [2], in assay [5] and in assay [7] was “inactive” throughout. Besides, the Potency in assay [9] is 9.45 µM (active). The activity change, positive = activation in assay [4] was -33.4% [at 42.5 µM].

Regarding `O=C1c2ccccc2C(=O)N1CCc1noc(-c2ccc(CN3CCCCCC3)s2)n1`, the Potency result in assay [1], in assay [2] and in assay [5] was “inactive” in each case. Moreover, the compound was called inactive in [3]. Moreover, the Potency in assay [8] was 92.3 µM (active); in assay [6], 35.7 µM (active).

Turning to `CCCCCCCCCCCCCCN(CCO)CCO`, the Potency in assay [1] is 49 µM (active); in [8], 89.8 µM (active); in assay [9], 61.1 µM (active); in [5] it was 21.9 µM (active); in assay [6], 21.9 µM (active). Also, the Potency result in assay [2] and in assay [7] was “inactive” in each case. In assay [4], the activity change, positive = activation is -78.9%.

`C=C1c2cccc(O)c2C(O)=C2C(=O)[C@]3(O)C(O)=C(C(N)=O)C(=O)[C@@H](N(C)C)[C@@H]3[C@@H](O)[C@H]12`: the Potency entry in assay [1], in assay [2], in assay [8], in assay [5], in [6] and in assay [7] was “inactive” throughout. In addition, the activity change, positive = activation in assay [4] is -14.2% [at 42.5 µM].

With `CN1CCCC(CC2c3ccccc3Sc3ccccc32)C1` (stereo not drawn), the Potency result in assay [10] and in assay [7] was “inactive” throughout. Further, the activity change, positive = activation in assay [4] is -39.8% [at 42.5 µM]. Besides, the Potency in [5] and in [6] was 23.9 µM (active) in each case.

Take `CN(C)CCC=C1c2ccccc2C=Cc2ccccc21`: the Potency entry in [1], in [2], in assay [9], in assay [5] and in [7] was “inactive” throughout. Also, the activity change, positive = activation in [4] was -12.5% [at 42.5 µM].

As to `Cc1cc(=O)c2c(O)c3c(O)cc(=O)c4c3c3c(cc(O)c1c23)C(C)(C)C=4O`, the activation is 13.3% [at 19 µM] in assay [10] and -2.37% [at 15.8 µM] in assay [3]. Moreover, in [5], the activity change, negative = cytotoxicity is -25.2% [at 15.8 µM]. The Potency was 1.17 µM (active) in [6] and 3.69 µM (active) in assay [7].

For `FC(F)(F)c1ccccc1Cl`, the Potency entry in [1], in [2], in [8], in assay [9], in [5] and in [6] was “inactive” in each case. In addition, the Potency result in [7] was “inactive”. Also, the compound was called inactive in [3]. Also, the activity change, positive = activation in assay [4] was -2.05%.

Regarding `COC(=O)[C@H]1[C@H]2C[C@@H]3c4[nH]c5cc(OC)ccc5c4CCN3C[C@H]2C[C@@H](OC(=O)/C=C/c2ccc(O)c(OC)c2)[C@@H]1OC`, the Potency result in assay [1], in [2], in assay [8] and in assay [5] was “inactive” each time. The result in [3] was inactive. Further, in assay [9], the Potency was 10.6 µM (active). Also, the activity change, positive = activation in [4] was -35.3% [at 42.5 µM].

Take `COc1cc(Nc2c(C#N)cnc3cc(OCCCN4CCN(C)CC4)c(OC)cc23)c(Cl)cc1Cl`: the Potency entry in assay [1] and in assay [7] was “inactive” each time. Besides, the Potency is 7.8 µM (active) in assay [2], 55.2 µM (active) in [8] and 8.49 µM (active) in assay [6]. For the same compound, the outcome in assay [3] was inactive.

As to `CC(CC1c2ccccc2CCc2ccccc21)CN(C)C` (stereo not drawn), the Potency in [1] was 10.7 µM (active). In addition, the Potency entry in assay [2], in [8], in [5], in [6] and in [7] was “inactive” each time. Further, in assay [3], the compound was classed as inactive.

For the compound `O=c1cc(-c2ccccc2)oc2cc(O)cc(O)c12`, the Potency result in assay [1], in [2] and in assay [7] was “inactive” in each case.

For `CN(C(=O)CN(CCO)CC(=O)N(C)C(C)(C)Cc1ccccc1)C(C)(C)Cc1ccccc1`, the Potency result in [1], in assay [2] and in [7] was “inactive” in each case. Also, in [4], the activity change, positive = activation was -27.5% [at 42.5 µM]. The Potency in [6] is 19 µM (active).

With `COc1cc(C(=O)NC2CCN(C)CC2)ccc1Nc1ncc2c(n1)N(C1CCCC1)CC(F)(F)C(=O)N2C`, the Potency result in [10] was “inactive”. Also, the outcome in assay [3] was inactive. Besides, in assay [4], the activity change, positive = activation was -53.6%. Further, the Potency in [5] is 40 µM (active); in assay [6] it was 0.0142 µM (active).

As for `O=C1C(=O)c2ccccc2C(O)=C1C1CCC(c2ccc(Cl)cc2)CC1` (stereo not drawn), the Potency entry in assay [1], in assay [8], in [5], in assay [6] and in [7] was “inactive” in each case. For the same compound, the compound was classed as inactive in assay [3]. Further, the Potency in assay [9] was 10.6 µM (active). In addition, the activity change, positive = activation in [4] is 0.683% [at 42.5 µM].
